Test results from the supplement of paper PMC13380429.

Test system: Vero E6 infected with SARS-CoV-2
Assay: inhibition of SARS-CoV-2 cytopathic effect; higher = more antiviral protection, active = above 15
Details: 48 h

Measured: inhibition of SARS-CoV-2 cytopathic effect

CCCC[C@]1(CC)CS(=O)(=O)c2cc(CNC(CC(=O)O)CC(=O)O)c(OC)cc2[C@@H](c2ccccc2)N1
inactive: 1 nM 3.94% | 8.33 nM 3.04% | 100 nM 5.12% | 833.33 nM 1.44% | 10000 nM 1.53%

CC(C)(C)[C@]1(O)CC2OC(=O)CC23C(=O)OC2OC(=O)[C@H](O)C231 (stereo not given in full) [bilobalide]
inactive: 1 nM -0.27% | 8.33 nM 0.92% | 100 nM 0.44% | 833.33 nM -0.26% | 10000 nM -0.37%

O=C(O)c1c(Sc2ccccc2)c2cc(Cl)ccc2n1Cc1ccc(Cl)cc1
inactive: 1 nM 1.19% | 8.33 nM -0.87% | 100 nM -0.5% | 833.33 nM 3.75% | 10000 nM 1.7%

COc1c(C)c(C(=O)c2ccc(N)c(C(=O)O)c2)n2ccccc12
inactive: 1 nM -2.54% | 8.33 nM 1.8% | 100 nM 0.21% | 833.33 nM -1.06% | 10000 nM -1.34%

CCC(=O)O[C@H]1CC[C@H]2[C@@H]3CCC4=CC(=O)CC[C@]4(C)[C@H]3CC[C@]12C
inactive: 1 nM -13.2% | 8.33 nM -10.2% | 100 nM -12.5% | 833.33 nM -13.3% | 10000 nM -14%

OC[C@@H](O)[C@@H](O)[C@H](O)[C@@H](O)CO [sorbitol]
inactive: 1 nM 0.49% | 8.33 nM -0.64% | 100 nM -0.23% | 833.33 nM 1.86% | 10000 nM 1.46%

Cc1cccc(-c2nn3c(c2-c2ccnc4ccc(C(N)=O)cc24)CCC3)n1
inactive: 1 nM 0.85% | 8.33 nM -0.43% | 100 nM -0.97% | 833.33 nM -0.85% | 10000 nM -1.59%

NS(=O)(=O)Cc1noc2ccccc12 [zonisamide]
inactive: 1 nM -1.19% | 8.33 nM -3.86% | 100 nM -0.76% | 833.33 nM 0.73% | 10000 nM -2.23%

CCCCCCCCCCCCCCCCCCCCCC(=O)Nc1ccn([C@@H]2O[C@H](CO)[C@@H](O)[C@@H]2O)c(=O)n1 [enocitabine]
inactive: 1 nM -3% | 8.33 nM -4.05% | 100 nM -1.69% | 833.33 nM -5.11% | 10000 nM -4.84%

C[N+](C)(C)CCCCCC[N+](C)(C)C [hexamethonium]
inactive: 1 nM -0.33% | 8.33 nM 1.65% | 100 nM 0.44% | 833.33 nM -0.93% | 10000 nM -1.17%

C[C@@H](Oc1cc(-n2cnc3ccc(CN4CCN(C)CC4)cc32)sc1C(N)=O)c1ccccc1C(F)(F)F
active: 10000 nM 54.8%
inactive: 1 nM 1.38% | 8.33 nM 0.72% | 100 nM 1.12% | 833.33 nM -3.55%
